Bioassay records as filed in PubChem.
An excerpt weighted towards active compounds, which were near 6.6% of everything screened.
KB-3-1 tox – kills parental KB-3-1 adenocarcinoma cells | KB-3-1 viability, CellTiter-Glo ATP luminescence, 72 h | Potency, µM (series often up to 46.1 µM), most hits filed as cytotoxic | hit rate 1.4% among 400,000 | AID 1347075; note: nearly all actives have a fitted effect of over 60% in size
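Here the drug-naive KB-3-1 line serves as comparator for MDR sub-line selectivity; cells received compound titrations, 72 h at 37 °C, then CellTiter-Glo readout.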
TGFb inhibitor – TGF-b pathway inhibition. HepG2 CAGA-GFP TGF-b/SMAD3 reporter, GFP fluorescence, 18 h; TGF-beta stimulated, 500 pg/mL final. Potency, µM (series often up to 46.1 µM), actives largely listed as inhibitors. hit rate 1.2% among 410,000; note: nearly all actives have a fitted effect of over 65% in size
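GFP signal (ex488/em500-530) from TGF-beta-stimulated HEPG2 CAGA-GFP cells, 500 pg/mL final, 18 h at 37 degrees C in DMEM plus 1% FBS, normalized to unstimulated and DMSO-stimulated controls.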
HT1080-NT tox – kills 2HG-producing HT-1080-NT fibrosarcoma cells. HT-1080-NT fibrosarcoma viability, CellTiter-Glo ATP luminescence, 48 h. Potency, µM (highest dose often 46.1 µM), actives largely listed as cytotoxic. hit rate 1.6% among 360,000;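 note: NT is the 2HG producing partner of a matched IDH1 knockdown line; nearly all actives have a fitted effect of over 55% in size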
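HT-1080-NT; 750 cells/well; 5% FBS RPMI; 48 h compound, 37 degrees C; CellTiter-Glo luminescence; curve fitting and curve-class assignment.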
KB-V1 MDR tox – KB-V1 MDR subline cytotoxicity | KB-V1 MDR cells viability, CellTiter-Glo, 72 h | Potency, µM (top dose mostly 46.1 µM), most hits filed as cytotoxic | hit rate 3.4% among 400,000 | AID 1347076; note: nearly all actives have a fitted effect of over 60% in size
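Luminescent ATP read-out (CellTiter-Glo, 10 min) measures survival of drug-selected KB-V1 MDR cells after 72 h, 37 degrees C compound exposure. Medium: phenol-red-free DMEM, 10% FBS. Values from fitted concentration-response curves.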
HepG2 viability – HepG2 cytotoxicity, counter-screen for TGF-b inhibitors. HepG2 CAGA-GFP viability, ATP luminescence, 18 h. Potency, µM (highest dose often 46.1 µM), most hits filed as cytotoxic. hit rate 0.76% among 410,000
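HepG2 CAGA-GFP cells (1000/well, DMEM with 1% FBS) received compound, then TGF-beta at 500 pg/mL final, and were incubated 18 hours at 37 degrees C. Viability was read by CellTiter-Glo luminescence. Media-only wells were set as complete cell-killing and DMSO as no toxicity.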
HT1080 IDH1KD tx – toxicity to HT-1080 IDH1 knockdown cells (counter line); hit rate 2% among 360,000; HT-1080 IDH1 knockdown viability, ATP luminescence, 48 h; Potency, µM (highest dose often 46.1 µM), hits mostly cytotoxic
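IDH1KD HT-1080 cells, 750/well, RPMI + 5% FBS; compound pinned after 2 h settling; 48 h, 37 °C; CellTiter-Glo luminescence; % activity normalised to DMSO and no-cell wells; curves fitted, classed by r2 and efficacy.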
A number is an active result. Calls come from the whole dose curve; as a rule, active = well fitted curve in the direction sought with a large enough effect; inconclusive = small, poorly fitted or top-dose-only effect, or another doubt; inactive = no such curve, though single readings can be large; an effect the other way counts as inactive or inconclusive.

For Cc1oc(-c2ccccc2Cl)nc1CS(=O)CC(=O)NCc1ccc(Cl)cc1 (centres undefined) the results were KB-3-1 tox inactive, TGFb inhibitor 8.91µM, HT1080-NT tox inactive, KB-V1 MDR tox inactive, HepG2 viability inactive and HT1080 IDH1KD tx inactive.
`Cc1ccc(NC(=O)c2c(Cl)n(C)c3ccccc23)cc1` gave KB-3-1 tox inconclusive, TGFb inhibitor inactive, HT1080-NT tox inactive, KB-V1 MDR tox 6.5µM, HepG2 viability inactive and HT1080 IDH1KD tx inconclusive.
`CSc1ccc(C(=O)/C=C/c2ccc(N)cc2)cc1` gave KB-3-1 tox inconclusive, TGFb inhibitor inconclusive, HT1080-NT tox inconclusive, KB-V1 MDR tox inconclusive, HepG2 viability inactive and HT1080 IDH1KD tx inconclusive.
`CCOC(=O)c1[nH]c(C)c(CCC(=O)NCc2ccccc2Cl)c1C` gave KB-3-1 tox inactive, TGFb inhibitor inactive, KB-V1 MDR tox inactive and HepG2 viability inactive.
For O=C(CC1C(=O)N(c2ccc(Cl)cc2)C(=S)N1CCc1ccncc1)Nc1ccc(F)cc1 (centres undefined) the results were KB-3-1 tox inactive, TGFb inhibitor inconclusive, HT1080-NT tox inconclusive, KB-V1 MDR tox inactive, HepG2 viability 11µM and HT1080 IDH1KD tx inconclusive.
CNC(=O)c1ccc2nc(Cc3ccccc3)oc2c1 was read as KB-3-1 tox inactive, TGFb inhibitor inactive, KB-V1 MDR tox inactive and HepG2 viability inactive.
`O=S(=O)(c1ccccc1)c1cnn(-c2ccccc2)c1-c1ccc(Cl)cc1` gave KB-3-1 tox inconclusive, TGFb inhibitor inconclusive, HT1080-NT tox inactive, KB-V1 MDR tox 14.6µM, HepG2 viability inactive and HT1080 IDH1KD tx inactive.
Screening CCc1ccc2nc(N=C(N)N)nc(C)c2c1 returned KB-3-1 tox 23.1µM, TGFb inhibitor inactive, HT1080-NT tox inconclusive, KB-V1 MDR tox inactive, HepG2 viability inactive and HT1080 IDH1KD tx inconclusive.
`Cn1cc(Cl)c(C(=O)Nc2nc3ccccc3s2)n1` gave KB-3-1 tox inactive, TGFb inhibitor inactive, HT1080-NT tox inconclusive, KB-V1 MDR tox 18µM, HepG2 viability inactive and HT1080 IDH1KD tx inconclusive.
For CCC(C)NC(=O)c1ccccc1NC(=O)c1ccc(CSc2ccc(C)cc2)cc1 (centres undefined) the results were KB-3-1 tox inactive, TGFb inhibitor inactive, HT1080-NT tox inactive, KB-V1 MDR tox inactive, HepG2 viability inactive and HT1080 IDH1KD tx inactive.
CN(C)c1nc2c(N)ncnc2n1C1OC(CO)C(O)C1O (centres undefined) was read as KB-3-1 tox inactive, TGFb inhibitor inactive, HT1080-NT tox inactive, KB-V1 MDR tox inactive, HepG2 viability inactive and HT1080 IDH1KD tx inactive.
COc1cccc(-c2cccc(NC(=O)C3CCN(Cc4nccs4)CC3)c2)c1 was read as KB-3-1 tox inactive, TGFb inhibitor inactive, HT1080-NT tox inactive, KB-V1 MDR tox inconclusive, HepG2 viability inactive and HT1080 IDH1KD tx inactive.
For CC1CCC(NC(=O)c2ccc(CSc3nc4ccncc4n3Cc3ccc(F)cc3)cc2)CC1 (centres undefined) the results were KB-3-1 tox inactive, TGFb inhibitor 3.5µM, KB-V1 MDR tox inconclusive and HepG2 viability inactive.
For CCN(CC)CC(=O)Nc1c(C)cccc1C the results were KB-3-1 tox inactive, TGFb inhibitor inactive, HT1080-NT tox inconclusive, KB-V1 MDR tox inactive, HepG2 viability inactive and HT1080 IDH1KD tx inactive.
For O=S(=O)(c1ccc(-n2cnnn2)cc1)N1CCN(c2cccc(Cl)c2)CC1 the results were TGFb inhibitor inactive and HepG2 viability inactive.
For CCOC(=O)Cc1csc(NC(=O)Nc2ccc(F)cc2)n1 the results were KB-3-1 tox inactive, TGFb inhibitor inactive, HT1080-NT tox inactive, KB-V1 MDR tox inactive, HepG2 viability inactive and HT1080 IDH1KD tx inactive.
CCc1ccccc1N(C(=O)CNC(=O)c1ccco1)C(C(=O)NC1CCCC1)c1cccnc1 (centres undefined) was read as KB-3-1 tox inactive, TGFb inhibitor inactive, HT1080-NT tox inactive, KB-V1 MDR tox inactive, HepG2 viability inactive and HT1080 IDH1KD tx inactive.
COC(=O)C1=C(C)NC2=C(C(=O)CC(c3cccs3)C2)C1c1ccsc1 (centres undefined) was read as KB-3-1 tox inconclusive, TGFb inhibitor inactive, HT1080-NT tox inactive, KB-V1 MDR tox 7.3µM, HepG2 viability inactive and HT1080 IDH1KD tx inconclusive.
`COc1ccc(OC)c(Nc2cc(C)nc3ccccc23)c1` gave KB-3-1 tox inconclusive, TGFb inhibitor inconclusive, HT1080-NT tox inconclusive, KB-V1 MDR tox 18.4µM, HepG2 viability inactive and HT1080 IDH1KD tx inconclusive.
For COc1cc(C2c3cc4c(cc3OC(Nc3ccc(C(=O)O)cc3)C2C)OCO4)cc(OC)c1OC (centres undefined) the results were KB-3-1 tox 0.18µM, TGFb inhibitor inconclusive, HT1080-NT tox 0.52µM, KB-V1 MDR tox inactive, HepG2 viability inactive and HT1080 IDH1KD tx inconclusive.
Cn1c(=O)c2c(-c3ccccc3)n3c(c2n(C)c1=O)C(c1cccc([N+](=O)[O-])c1)Nc1ccccc1-3 (centres undefined) was read as KB-3-1 tox inactive, TGFb inhibitor inactive, KB-V1 MDR tox inconclusive and HepG2 viability inactive.
Screening Cc1nc2ccc(S(=O)(=O)N(CC(=O)Nc3cccc(C)c3C)Cc3ccccc3)cc2s1 returned KB-3-1 tox inactive, TGFb inhibitor inactive, KB-V1 MDR tox inactive and HepG2 viability inactive.
`Cc1c(-c2n[nH]c(=S)n2-c2ccc(C(F)(F)F)cc2)nnn1-c1ccccc1` gave KB-3-1 tox inactive, TGFb inhibitor inactive, HT1080-NT tox inactive, KB-V1 MDR tox 23µM, HepG2 viability inactive and HT1080 IDH1KD tx inactive.
For O=C(NCc1ccc(Cl)cc1)C(=O)NCC(c1ccc2c(c1)OCO2)N1CCOCC1 (centres undefined) the results were TGFb inhibitor inactive and HepG2 viability inactive.
O=C(NNC(=O)c1ccccc1[N+](=O)[O-])Nc1ccc(Cl)cc1 was read as KB-3-1 tox inactive, TGFb inhibitor inactive, HT1080-NT tox inactive, KB-V1 MDR tox inactive, HepG2 viability inactive and HT1080 IDH1KD tx inactive.
Cc1ccc(OCCn2c(=S)[nH]c3ccccc32)c(C(C)C)c1 was read as KB-3-1 tox 14.6µM, TGFb inhibitor 15.8µM, HT1080-NT tox inactive, KB-V1 MDR tox inactive, HepG2 viability inactive and HT1080 IDH1KD tx inconclusive.
Screening COC(=O)[C@@]12C[C@@H](CC(=O)NCCCCc3ccccc3)C(=O)N(Cc3cccc4ccccc34)C1=CCC(C)(C)C2 returned KB-3-1 tox inconclusive, HT1080-NT tox inconclusive, KB-V1 MDR tox 18µM and HT1080 IDH1KD tx inactive.
Cc1ccc(NC(=O)CSc2nc(C)c(Cc3ccccc3)c(=O)[nH]2)cc1C was read as KB-3-1 tox inactive, TGFb inhibitor 8.9µM, HT1080-NT tox inactive, KB-V1 MDR tox inconclusive, HepG2 viability inactive and HT1080 IDH1KD tx inactive.
